According to PubChem BioAssay (NCI):
Compounds without any hit were thinned out: in the full panel of roughly 83,000, 20% have a hit.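 Growth was measured after 48 h exposure to one concentration of compound in 96-well plates. Values under 10 count as active.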 A number with no mark means an inactive call. Active and inactive are the calls of the source.

What follows are compounds tested on MDA-MB-435 melanoma (assay: NCI-60 one-dose screen, 48 h (100 = growth as untreated, 0 = no growth, -100 = all killed)). Conditions: 10 µM unless noted.

SMILES	growth
O=C(Nc1ccc(C(=O)Nc2ccc(C3=NCCCN3)cc2)cc1)Nc1ccc(C2=NCCCN2)cc1	103%
CC(C)C1CCC(C)C(C2(C#N)C(N)=NC(N)=C2C#N)C1=O (stereo not given)	101%
O=C(/C=C/c1ccc2c(c1)OCO2)c1c(O)c2ccccc2oc1=O	104%
CCNC(=O)C#Cc1ccc2c(C(=Nc3ccc(CN(C)C)cc3)c3ccccc3)c(O)[nH]c2c1	14.7%
CNS(=O)(=O)Nc1nccc(Cc2c(C)c3ccc(Oc4ncccn4)cc3oc2=O)c1F	37.1%
C[C@@H](NC(=O)c1ncnc(N)c1Cl)c1ncc(C(=O)Nc2cc(C(F)(F)F)c(Cl)cn2)s1	39.3%
COc1ccc(Nc2ncccc2NC(=O)c2cn(Cc3cccc(Oc4ccccc4)c3)nn2)cc1	77.8%
COc1ccc(OC)c(NC2=C(SCCc3ccccc3)C(=O)c3ccccc3C2=O)c1	94.7%
O=C(O)c1ccc2c(c1)nc(Nc1cccc(Cl)c1)c1ccncc12	5.4% (active)
Cc1nc(Nc2n[nH]c3c2CN(C(=O)N[C@H](CN(C)C)c2ccccc2)C3(C)C)c2sccc2n1	-66.2% (active)
NC1(C(=O)N[C@@H](CCO)c2ccc(Cl)cc2)CCN(c2ncnc3[nH]ccc23)CC1	26.3%
COC[C@@H](C)n1c(C2CCOCC2)nc2c1C1C=C(OC)C(c3c(C)noc3C)=CC1N=C2 (stereo not given in full)	41.6%
N#CC1(C#N)C(c2cccs2)NC(c2cccs2)C1(C#N)C#N (stereo not given)	107%
Cn1cnc(-c2cc3nccc(Oc4ccc(NC(=S)NC(=O)Cc5ccccc5)cc4F)c3s2)c1	93.2%
C#Cc1cccc(Nc2ncnc3cc(OC)c(OCCCCCCC(=O)NO)cc23)c1	-28.1% (active)
CCCCn1c(C)nc2ccc(Nc3nc(N4CCN(C)CC4)nc4nc[nH]c34)cc21	94.3%
O=C(Cn1ccc2ccccc21)Nc1ccc(-c2nc3ccccc3s2)cc1	104%
O=C(NOC[C@H](O)CO)c1ccc(F)c(F)c1Nc1ccc(I)cc1F	33%

SMILES	growth
Cc1sc2c(c1C)c(=O)nc1c(-c3nc4ccccc4s3)n[nH]n12	110%
CC1(/C=N/NC(N)=S)NC(=O)NC1=O (stereo not given)	107%
COC(=O)CNC(=O)[C@@H](OC)[C@@H]1Cc2cc3cc(OC4CC(OC5CC(O)C(O)C(C)O5)C(O)C(C)O4)c(C)c(O)c3c(O)c2C(=O)[C@H]1OC1CC(OC2CC(OC3CC(C)(O)C(O)C(C)O3)C(O)C(C)O2)C(O)C(C)O1 (stereo not given in full)	-39.2% (active)
COc1ccc2c(CCC(c3ccccc3)c3ccccc3)c3[n+](cc2c1OC)CCc1cc2c(cc1-3)OCO2	-72% (active)
O=C(NC[C@H](O)CO)c1ccncc1Nc1ccc(I)cc1F	35.2%
CC(C)(C)OC(=O)N1CCC(O)[C@@H](O[Si](c2ccccc2)(c2ccccc2)C(C)(C)C)[C@H]1/C=C/c1ccccc1 (stereo not given in full)	57.4%
C1=C\COCc2cc(ccc2OCCN2CCCC2)Nc2nccc(n2)-c2cccc(c2)COC/1	-54.6% (active)
COc1cccc(Nc2ncnn3ccc(CN4CC[C@@H](N)[C@H](O)C4)c23)c1	75.6%
C=C1C(=O)O[C@H]2[C@H]1CC/C(C=Nc1c(N)cc(C(F)(F)F)cc1C(F)(F)F)=C\CC[C@@]1(C)O[C@@H]21	-71.9% (active)
CO[C@H]1C[C@@H]2CC[C@@H](C)[C@@](O)(O2)C(=O)C(=O)N2CCCC[C@H]2C(=O)O[C@H]([C@H](C)C[C@@H]2CC[C@@H](OC(=O)C(C)(CO)CO)[C@H](OC)C2)CC(=O)[C@H](C)/C=C(\C)[C@@H](O)[C@@H](OC)C(=O)[C@H](C)C[C@H](C)\C=C/C=C/C=C/1C	33.1%
N#Cc1ccc(-n2nnc3ccccc32)cc1C#N	85.3%
CCN(CC)CCNc1ccc(N=Nc2cnc3ccccc3c2)c2ccccc12	-33.2% (active)
O=c1[nH]c(N2CCOCC2)nc2scc(-c3ccccc3)c12	91.7%
CSc1nc2ncncc2[nH]1	91.9%
CN1CCC(CNc2ccc3ncc(-c4cccc(OC(F)(F)F)c4)n3n2)CC1	-95.8% (active)
Nc1c2c(c(O)c3c1=C(CO)C=N3)=NCCS2	-82% (active)
COc1cc2nccc(Oc3ccc(NC(=O)Nc4cc(C)on4)c(Cl)c3)c2cc1OC	14.8%
